# Laboratory results as given in publication PMC7862700, “An all-to-all approach to the identification of sequence-specific readers for epigenetic DNA modifications on cytosine”.
# Columns and labels:
# Test in all cases: DAPPL (digital affinity profiling via proximity ligation, sequencing); 10 mM Tris-HCl pH 7.5, 50 mM NaCl, 1 mM DTT, 4% glycerol, room temperature, 30 min; GST-TFs on glutathione beads, 16-mer random dsDNA library, 0.1% formaldehyde crosslink after washing; high values mean tight binding
# [1] = molecular target: HSF1 (Homo sapiens, UniProt Q00613 1-529); conditions: protein: recombinant; tags: N-terminal GST; chain copies: 3; dsDNA, one strand shown
# Sequence of HSF1 (Q00613 whole entry, the tested form may be a part): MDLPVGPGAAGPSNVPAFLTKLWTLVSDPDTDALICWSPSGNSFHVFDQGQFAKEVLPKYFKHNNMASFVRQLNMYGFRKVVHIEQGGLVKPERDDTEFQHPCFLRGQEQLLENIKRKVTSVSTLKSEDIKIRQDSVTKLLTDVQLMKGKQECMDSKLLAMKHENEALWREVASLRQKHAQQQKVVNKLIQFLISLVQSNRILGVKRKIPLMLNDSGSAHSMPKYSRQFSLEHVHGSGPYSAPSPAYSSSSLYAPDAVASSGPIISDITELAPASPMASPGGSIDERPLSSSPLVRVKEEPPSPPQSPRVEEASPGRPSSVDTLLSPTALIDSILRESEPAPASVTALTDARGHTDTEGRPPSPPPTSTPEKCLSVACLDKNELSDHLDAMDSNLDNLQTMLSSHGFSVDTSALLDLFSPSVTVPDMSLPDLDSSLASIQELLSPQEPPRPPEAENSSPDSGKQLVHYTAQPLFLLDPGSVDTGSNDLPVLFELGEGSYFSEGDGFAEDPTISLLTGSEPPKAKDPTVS
# How it was run: (§1)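 Binding signal is each hexamer's read frequency for a factor divided by its frequency in the tag-only sample. The factors were GST-fused human transcription factors from yeast, captured on glutathione beads, DNA-barcoded and pooled with that sample. Pools were incubated with 200 nmole of a random double-stranded 16-mer DNA library in Tris/NaCl/DTT/glycerol buffer at room temperature for 30 min, then washed, crosslinked with 0.1% formaldehyde, proximity-ligated with BsaI/T4 ligase (1 h, 37 °C), PCR-amplified and sequenced on an Illumina NextSeq500.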
# [2] = molecular target: T1, FLI1 (Homo sapiens, UniProt Q01543 1-452); conditions: protein: recombinant; tags: N-terminal GST; dsDNA, one strand shown
# T1 sequence: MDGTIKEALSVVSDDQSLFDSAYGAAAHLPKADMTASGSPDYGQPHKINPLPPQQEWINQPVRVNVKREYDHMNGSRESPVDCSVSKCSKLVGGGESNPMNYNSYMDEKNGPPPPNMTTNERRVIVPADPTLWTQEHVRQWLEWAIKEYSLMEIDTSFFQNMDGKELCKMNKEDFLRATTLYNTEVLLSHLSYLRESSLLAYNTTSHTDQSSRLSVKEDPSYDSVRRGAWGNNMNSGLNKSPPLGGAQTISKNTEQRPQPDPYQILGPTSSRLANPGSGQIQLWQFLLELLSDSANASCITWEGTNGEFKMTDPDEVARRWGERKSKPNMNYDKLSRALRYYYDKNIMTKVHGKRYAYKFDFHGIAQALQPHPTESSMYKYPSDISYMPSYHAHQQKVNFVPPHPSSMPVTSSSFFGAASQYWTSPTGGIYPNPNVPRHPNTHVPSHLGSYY
# How it was run: as §1
# [3] = molecular target: T2, ELK1 (Homo sapiens, UniProt P19419 1-428); conditions: protein: recombinant; tags: N-terminal GST; dsDNA, one strand shown
# T2 sequence: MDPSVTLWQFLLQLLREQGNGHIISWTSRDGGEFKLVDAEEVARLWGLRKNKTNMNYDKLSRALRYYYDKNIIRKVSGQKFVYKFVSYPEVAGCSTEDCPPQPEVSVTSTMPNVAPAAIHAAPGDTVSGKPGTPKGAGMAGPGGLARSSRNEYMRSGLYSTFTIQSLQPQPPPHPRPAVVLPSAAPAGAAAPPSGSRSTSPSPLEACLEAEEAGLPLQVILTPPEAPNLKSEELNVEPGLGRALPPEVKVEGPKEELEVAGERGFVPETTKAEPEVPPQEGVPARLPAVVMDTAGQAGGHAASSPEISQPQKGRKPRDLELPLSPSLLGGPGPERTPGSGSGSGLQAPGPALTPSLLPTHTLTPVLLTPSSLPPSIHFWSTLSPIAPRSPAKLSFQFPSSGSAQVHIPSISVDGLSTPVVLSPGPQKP
# How it was run: as §1
# [4] = molecular target: T3, GABPA (Homo sapiens, UniProt Q06546 1-454); conditions: protein: recombinant; tags: N-terminal GST; dsDNA, one strand shown
# T3 sequence: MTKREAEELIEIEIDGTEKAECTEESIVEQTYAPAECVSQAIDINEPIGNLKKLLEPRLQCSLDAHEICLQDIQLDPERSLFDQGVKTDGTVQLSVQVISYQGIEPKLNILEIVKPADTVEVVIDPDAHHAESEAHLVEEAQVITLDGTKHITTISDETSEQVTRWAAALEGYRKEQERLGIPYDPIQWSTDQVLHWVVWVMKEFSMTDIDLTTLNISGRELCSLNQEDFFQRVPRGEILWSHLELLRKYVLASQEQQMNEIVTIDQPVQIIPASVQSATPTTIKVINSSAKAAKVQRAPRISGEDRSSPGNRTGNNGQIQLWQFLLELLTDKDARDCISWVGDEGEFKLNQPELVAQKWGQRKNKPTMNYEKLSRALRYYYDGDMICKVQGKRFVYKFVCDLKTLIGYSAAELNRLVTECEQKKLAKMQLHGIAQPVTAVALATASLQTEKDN
# How it was run: as §1
# [5] = molecular target: ELF1 (Homo sapiens, UniProt P32519 1-619); conditions: protein: recombinant; tags: N-terminal GST; dsDNA, one strand shown
# Sequence of ELF1 (P32519 whole entry): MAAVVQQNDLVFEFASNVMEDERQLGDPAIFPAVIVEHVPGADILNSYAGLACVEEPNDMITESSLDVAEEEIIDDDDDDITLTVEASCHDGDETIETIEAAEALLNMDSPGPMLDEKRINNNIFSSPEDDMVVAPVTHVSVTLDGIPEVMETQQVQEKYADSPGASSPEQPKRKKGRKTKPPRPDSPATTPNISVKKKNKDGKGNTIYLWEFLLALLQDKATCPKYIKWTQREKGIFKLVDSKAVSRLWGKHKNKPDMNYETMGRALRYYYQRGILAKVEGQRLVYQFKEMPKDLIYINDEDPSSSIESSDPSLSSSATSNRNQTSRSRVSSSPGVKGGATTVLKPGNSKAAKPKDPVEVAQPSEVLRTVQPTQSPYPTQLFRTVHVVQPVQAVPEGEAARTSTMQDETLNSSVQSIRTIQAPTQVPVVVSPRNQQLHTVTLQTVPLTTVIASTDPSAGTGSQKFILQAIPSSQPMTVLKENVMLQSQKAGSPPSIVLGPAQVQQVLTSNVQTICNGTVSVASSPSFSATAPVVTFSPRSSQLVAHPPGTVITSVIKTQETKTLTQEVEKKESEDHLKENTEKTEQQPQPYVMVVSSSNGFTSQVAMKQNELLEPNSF
# How it was run: as §1
# [6] = molecular target: T4, EHF (Homo sapiens, UniProt Q9NZC4 1-300); conditions: protein: recombinant; tags: N-terminal GST; dsDNA, one strand shown
# T4 sequence: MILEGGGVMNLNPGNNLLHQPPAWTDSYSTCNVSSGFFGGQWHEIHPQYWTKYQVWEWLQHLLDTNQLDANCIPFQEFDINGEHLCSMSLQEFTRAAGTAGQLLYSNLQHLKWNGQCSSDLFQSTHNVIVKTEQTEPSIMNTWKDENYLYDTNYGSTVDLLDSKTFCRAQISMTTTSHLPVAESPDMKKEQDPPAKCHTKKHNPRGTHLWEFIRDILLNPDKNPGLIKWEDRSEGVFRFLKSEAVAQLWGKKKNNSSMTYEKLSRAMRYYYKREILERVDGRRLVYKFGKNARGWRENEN
# How it was run: as §1
# [7] = molecular target: SPI1 (Homo sapiens, UniProt P17947 1-270); conditions: protein: recombinant; tags: N-terminal GST; dsDNA, one strand shown
# How it was run: as §1
# [8] = molecular target: T5, ELK3 (Homo sapiens, UniProt P41970 1-407); conditions: protein: recombinant; tags: N-terminal GST; dsDNA, one strand shown
# T5 sequence: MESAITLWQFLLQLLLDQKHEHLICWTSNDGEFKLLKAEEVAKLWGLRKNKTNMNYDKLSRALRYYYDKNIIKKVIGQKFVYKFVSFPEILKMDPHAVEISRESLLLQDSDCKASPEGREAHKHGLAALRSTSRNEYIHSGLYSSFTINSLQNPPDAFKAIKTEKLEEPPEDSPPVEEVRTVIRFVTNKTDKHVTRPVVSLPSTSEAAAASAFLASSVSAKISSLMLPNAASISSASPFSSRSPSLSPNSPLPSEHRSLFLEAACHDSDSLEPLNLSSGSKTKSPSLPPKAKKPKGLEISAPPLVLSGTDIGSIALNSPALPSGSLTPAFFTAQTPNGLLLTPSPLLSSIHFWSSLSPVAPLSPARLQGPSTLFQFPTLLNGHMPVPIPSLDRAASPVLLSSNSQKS
# How it was run: as §1
# [9] = molecular target: T6, ELF3 (Homo sapiens, UniProt P78545 1-371); conditions: protein: recombinant; tags: N-terminal GST; dsDNA, one strand shown
# T6 sequence: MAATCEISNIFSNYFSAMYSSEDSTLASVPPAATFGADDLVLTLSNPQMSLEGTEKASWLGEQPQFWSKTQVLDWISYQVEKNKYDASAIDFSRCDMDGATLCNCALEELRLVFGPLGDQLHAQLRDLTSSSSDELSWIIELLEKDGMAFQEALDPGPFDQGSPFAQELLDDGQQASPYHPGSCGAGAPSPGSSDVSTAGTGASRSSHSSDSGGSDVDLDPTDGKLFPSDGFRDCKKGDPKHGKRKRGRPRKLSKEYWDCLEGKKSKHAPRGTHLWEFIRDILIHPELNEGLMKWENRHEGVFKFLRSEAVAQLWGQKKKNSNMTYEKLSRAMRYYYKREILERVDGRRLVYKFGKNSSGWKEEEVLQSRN
# How it was run: as §1
# [10] = molecular target: T7, ERF (Homo sapiens, UniProt P50548 1-548); conditions: protein: recombinant; tags: N-terminal GST; dsDNA, one strand shown
# T7 sequence: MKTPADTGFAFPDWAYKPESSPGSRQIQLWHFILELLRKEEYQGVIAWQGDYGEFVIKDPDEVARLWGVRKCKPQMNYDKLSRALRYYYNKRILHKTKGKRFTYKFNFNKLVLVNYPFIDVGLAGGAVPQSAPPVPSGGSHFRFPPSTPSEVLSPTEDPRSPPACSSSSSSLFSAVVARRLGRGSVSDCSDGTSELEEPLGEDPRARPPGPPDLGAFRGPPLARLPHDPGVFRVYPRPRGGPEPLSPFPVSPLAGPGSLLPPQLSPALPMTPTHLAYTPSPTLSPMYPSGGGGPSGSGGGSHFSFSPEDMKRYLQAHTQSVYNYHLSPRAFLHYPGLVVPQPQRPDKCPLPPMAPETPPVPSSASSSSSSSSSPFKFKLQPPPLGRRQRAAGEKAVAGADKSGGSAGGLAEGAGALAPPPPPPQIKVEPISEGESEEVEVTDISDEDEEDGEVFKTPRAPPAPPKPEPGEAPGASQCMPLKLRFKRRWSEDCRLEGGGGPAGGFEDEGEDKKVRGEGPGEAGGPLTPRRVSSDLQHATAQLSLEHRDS
# How it was run: as §1
# [11] = molecular target: T8, ETV3L (Homo sapiens, UniProt Q6ZN32 1-361); conditions: protein: recombinant; tags: N-terminal GST; dsDNA, one strand shown
# T8 sequence: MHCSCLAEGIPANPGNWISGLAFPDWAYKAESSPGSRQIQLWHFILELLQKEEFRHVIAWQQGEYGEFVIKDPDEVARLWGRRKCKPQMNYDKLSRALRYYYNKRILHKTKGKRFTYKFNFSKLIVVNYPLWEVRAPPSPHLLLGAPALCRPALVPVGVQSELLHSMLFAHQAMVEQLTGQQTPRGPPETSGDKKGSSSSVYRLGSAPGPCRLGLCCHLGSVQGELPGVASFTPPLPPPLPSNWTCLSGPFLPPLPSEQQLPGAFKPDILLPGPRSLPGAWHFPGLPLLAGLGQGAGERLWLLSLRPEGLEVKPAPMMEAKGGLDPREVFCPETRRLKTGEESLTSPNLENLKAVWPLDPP
# How it was run: as §1
# [12] = molecular target: T9, SPDEF (Homo sapiens, UniProt O95238 1-335); conditions: protein: recombinant; tags: N-terminal GST; dsDNA, one strand shown
# T9 sequence: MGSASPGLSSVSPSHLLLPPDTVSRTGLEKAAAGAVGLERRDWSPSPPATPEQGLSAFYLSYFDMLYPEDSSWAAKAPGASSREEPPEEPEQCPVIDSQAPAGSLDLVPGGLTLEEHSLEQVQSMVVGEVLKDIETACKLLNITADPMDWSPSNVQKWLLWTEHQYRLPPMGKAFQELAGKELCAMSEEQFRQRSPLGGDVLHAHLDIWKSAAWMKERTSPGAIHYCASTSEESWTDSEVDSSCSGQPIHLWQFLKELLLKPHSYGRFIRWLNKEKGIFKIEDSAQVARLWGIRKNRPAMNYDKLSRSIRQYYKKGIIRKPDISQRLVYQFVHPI
# How it was run: as §1
# [13] = molecular target: T10, ETV7 (Homo sapiens, UniProt Q9Y603 1-341); conditions: protein: recombinant; tags: N-terminal GST; dsDNA, one strand shown
# T10 sequence: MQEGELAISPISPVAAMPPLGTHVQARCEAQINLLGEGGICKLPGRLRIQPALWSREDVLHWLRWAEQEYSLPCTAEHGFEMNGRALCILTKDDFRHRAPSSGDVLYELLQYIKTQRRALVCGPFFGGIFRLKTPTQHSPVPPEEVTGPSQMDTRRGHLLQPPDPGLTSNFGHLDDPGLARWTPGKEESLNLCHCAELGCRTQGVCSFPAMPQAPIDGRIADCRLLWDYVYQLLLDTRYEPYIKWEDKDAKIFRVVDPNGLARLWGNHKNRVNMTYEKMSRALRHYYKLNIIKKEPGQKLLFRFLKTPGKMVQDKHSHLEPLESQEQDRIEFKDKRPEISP
# How it was run: as §1
# [14] = molecular target: T11, ETV3 (Homo sapiens, UniProt P41162-2 1-143); conditions: protein: recombinant; tags: N-terminal GST; dsDNA, one strand shown
# T11 sequence: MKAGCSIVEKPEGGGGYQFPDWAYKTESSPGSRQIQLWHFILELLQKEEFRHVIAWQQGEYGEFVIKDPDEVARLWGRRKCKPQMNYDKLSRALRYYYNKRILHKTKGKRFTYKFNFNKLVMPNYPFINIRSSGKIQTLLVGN
# How it was run: as §1
# [15] = molecular target: ETV6 (Homo sapiens, UniProt P41212 1-452); conditions: protein: recombinant; tags: N-terminal GST; dsDNA, one strand shown
# Sequence of ETV6 (P41212 whole entry): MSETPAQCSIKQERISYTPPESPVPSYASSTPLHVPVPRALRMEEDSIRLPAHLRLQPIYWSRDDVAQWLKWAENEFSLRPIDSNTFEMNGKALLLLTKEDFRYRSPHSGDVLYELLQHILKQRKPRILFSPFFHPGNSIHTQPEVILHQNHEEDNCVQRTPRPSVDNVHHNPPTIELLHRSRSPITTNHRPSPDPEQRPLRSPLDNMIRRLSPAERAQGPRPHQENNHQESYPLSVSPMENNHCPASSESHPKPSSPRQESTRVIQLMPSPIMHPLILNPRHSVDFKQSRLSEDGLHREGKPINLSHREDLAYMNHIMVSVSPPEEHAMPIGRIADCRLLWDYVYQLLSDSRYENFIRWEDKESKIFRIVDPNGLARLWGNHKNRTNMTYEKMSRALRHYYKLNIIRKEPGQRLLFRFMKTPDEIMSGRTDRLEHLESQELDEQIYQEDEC
# How it was run: as §1
Sequence,binding signal [1],binding signal [2],binding signal [3],binding signal [4],binding signal [5],binding signal [6],binding signal [7],binding signal [8],binding signal [9],binding signal [10],binding signal [11],binding signal [12],binding signal [13],binding signal [14],binding signal [15]
AGAGAA,"1.36 fold enrichment (6-mer frequency, TF over GST control)",–,–,–,–,–,–,–,–,–,–,–,–,–,–
CTGGTG,–,"1.01 fold enrichment (6-mer frequency, TF over GST control)","1.05 fold enrichment (6-mer frequency, TF over GST control)","1.01 fold enrichment (6-mer frequency, TF over GST control)","1.02 fold enrichment (6-mer frequency, TF over GST control)","1.09 fold enrichment (6-mer frequency, TF over GST control)","1.04 fold enrichment (6-mer frequency, TF over GST control)","1.15 fold enrichment (6-mer frequency, TF over GST control)","1.09 fold enrichment (6-mer frequency, TF over GST control)","1.05 fold enrichment (6-mer frequency, TF over GST control)","1.06 fold enrichment (6-mer frequency, TF over GST control)","1.01 fold enrichment (6-mer frequency, TF over GST control)","1.04 fold enrichment (6-mer frequency, TF over GST control)","1.03 fold enrichment (6-mer frequency, TF over GST control)","1.03 fold enrichment (6-mer frequency, TF over GST control)"
